Measurements published in PMC11006913.
Changes are numbered by the printed parent chain.

Tests used:
Assay in all cases: PBM; 200 nM protein, PBS
Settings in all cases: dsDNA, one strand shown
NKX2-5 [1] = molecular target: NKX2-5 (Homo sapiens, UniProt P52952 125-210, R139K)
NKX2-4 [2] = molecular target: T1, NKX2-4 (Homo sapiens, UniProt Q9H2Z4 175-261, P217L)
T1 sequence: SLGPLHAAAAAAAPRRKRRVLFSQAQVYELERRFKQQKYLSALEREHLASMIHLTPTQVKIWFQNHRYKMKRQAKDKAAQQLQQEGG

NKX2-4 [3] = molecular target: T2, NKX2-4 (Homo sapiens, UniProt Q9H2Z4 175-261, T231S)
T2 sequence: T1 sequence with L43P, T57S

NKX2-4 [4] = molecular target: T3, NKX2-4 (Homo sapiens, UniProt Q9H2Z4 175-261)
T3 sequence: T1 sequence with L43P

NKX2-6 [5] = molecular target: T4, NKX2-6 (Homo sapiens, UniProt A6NCS4 118-204, R150C)
T4 sequence: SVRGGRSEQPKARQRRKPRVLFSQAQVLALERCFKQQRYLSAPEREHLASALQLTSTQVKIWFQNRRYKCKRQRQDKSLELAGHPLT

NKX2-6 [6] = molecular target: T5, NKX2-6 (Homo sapiens, UniProt A6NCS4 118-204)
T5 sequence: T4 sequence with C33R

NKX2-4 [7] = molecular target: T6, NKX2-4 (Homo sapiens, UniProt Q9H2Z4 175-261, R246Q)
T6 sequence: T1 sequence with L43P, R72Q

NKX2-6 [8] = molecular target: T7, NKX2-6 (Homo sapiens, UniProt A6NCS4 118-204, F151L)
T7 sequence: T4 sequence with C33R, F34L

NKX3-2 [9] = molecular target: NKX3-2 (Homo sapiens, UniProt P78367 192-278, P234S)
NKX2-5 [10] = molecular target: NKX2-5 (Homo sapiens, UniProt P52952 125-210)
NKX3-2 [11] = molecular target: NKX3-2 (Homo sapiens, UniProt P78367 192-278)
Sequence of NKX3-2 (Homo sapiens, UniProt P78367 192-278) (P78367 192-278): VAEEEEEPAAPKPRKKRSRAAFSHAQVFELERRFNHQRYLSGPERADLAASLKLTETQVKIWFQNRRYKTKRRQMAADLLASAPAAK

Sequence of NKX3-2 (Homo sapiens, UniProt P78367 192-278, P234S) (P78367 192-278 P234S): as the sequence (P78367 192-278) above, with P43S counted along it
Sequence of NKX2-5 (Homo sapiens, UniProt P52952 125-210, R139K) (P52952 125-210 R139K): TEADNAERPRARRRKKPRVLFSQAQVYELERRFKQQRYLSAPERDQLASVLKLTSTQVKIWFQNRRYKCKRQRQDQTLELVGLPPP
Sequence of NKX2-5 (Homo sapiens, UniProt P52952 125-210) (P52952 125-210): as the sequence (P52952 125-210 R139K) above, with K15R counted along it

CACTTAAA
binding signal (NKX2-5 [1]): 13.1 upbm affinity estimate (log intensity, higher = more binding, comparable within an allelic series)
binding signal (NKX2-4 [2]): 12.7 upbm affinity estimate (log intensity, higher = more binding, comparable within an allelic series)
binding signal (NKX2-4 [3]): 13.1 upbm affinity estimate (log intensity, higher = more binding, comparable within an allelic series)
binding signal (NKX2-4 [4]): 12.6 upbm affinity estimate (log intensity, higher = more binding, comparable within an allelic series)
binding signal (NKX2-6 [5]): 12 upbm affinity estimate (log intensity, higher = more binding, comparable within an allelic series)
binding signal (NKX2-6 [6]): 13.8 upbm affinity estimate (log intensity, higher = more binding, comparable within an allelic series)
binding signal (NKX2-4 [7]): 13.2 upbm affinity estimate (log intensity, higher = more binding, comparable within an allelic series)
binding signal (NKX2-6 [8]): 11.4 upbm affinity estimate (log intensity, higher = more binding, comparable within an allelic series)
binding signal (NKX3-2 [9]): 12.7 upbm affinity estimate (log intensity, higher = more binding, comparable within an allelic series)
binding signal (NKX2-5 [10]): 13 upbm affinity estimate (log intensity, higher = more binding, comparable within an allelic series)
binding signal (NKX3-2 [11]): 12.8 upbm affinity estimate (log intensity, higher = more binding, comparable within an allelic series)

ATACTTGA
binding signal (NKX2-5 [1]): 12.4 upbm affinity estimate (log intensity, higher = more binding, comparable within an allelic series)
binding signal (NKX2-4 [2]): 12.6 upbm affinity estimate (log intensity, higher = more binding, comparable within an allelic series)
binding signal (NKX2-4 [3]): 13 upbm affinity estimate (log intensity, higher = more binding, comparable within an allelic series)
binding signal (NKX2-4 [4]): 12.5 upbm affinity estimate (log intensity, higher = more binding, comparable within an allelic series)
binding signal (NKX2-6 [5]): 11.6 upbm affinity estimate (log intensity, higher = more binding, comparable within an allelic series)
binding signal (NKX2-6 [6]): 13.5 upbm affinity estimate (log intensity, higher = more binding, comparable within an allelic series)
binding signal (NKX2-4 [7]): 13.2 upbm affinity estimate (log intensity, higher = more binding, comparable within an allelic series)
binding signal (NKX2-6 [8]): 10.7 upbm affinity estimate (log intensity, higher = more binding, comparable within an allelic series)
binding signal (NKX2-5 [10]): 12.3 upbm affinity estimate (log intensity, higher = more binding, comparable within an allelic series)

CTACTTGA
binding signal (NKX2-5 [1]): 12.3 upbm affinity estimate (log intensity, higher = more binding, comparable within an allelic series)
binding signal (NKX2-4 [2]): 12.6 upbm affinity estimate (log intensity, higher = more binding, comparable within an allelic series)
binding signal (NKX2-4 [3]): 13 upbm affinity estimate (log intensity, higher = more binding, comparable within an allelic series)
binding signal (NKX2-4 [4]): 12.4 upbm affinity estimate (log intensity, higher = more binding, comparable within an allelic series)
binding signal (NKX2-6 [5]): 11.6 upbm affinity estimate (log intensity, higher = more binding, comparable within an allelic series)
binding signal (NKX2-6 [6]): 13.3 upbm affinity estimate (log intensity, higher = more binding, comparable within an allelic series)
binding signal (NKX2-4 [7]): 13.1 upbm affinity estimate (log intensity, higher = more binding, comparable within an allelic series)
binding signal (NKX2-6 [8]): 10.5 upbm affinity estimate (log intensity, higher = more binding, comparable within an allelic series)
binding signal (NKX2-5 [10]): 12.3 upbm affinity estimate (log intensity, higher = more binding, comparable within an allelic series)

CCACTTAA
binding signal (NKX2-5 [1]): 13.4 upbm affinity estimate (log intensity, higher = more binding, comparable within an allelic series)
binding signal (NKX2-4 [2]): 12.8 upbm affinity estimate (log intensity, higher = more binding, comparable within an allelic series)
binding signal (NKX2-4 [3]): 13.2 upbm affinity estimate (log intensity, higher = more binding, comparable within an allelic series)
binding signal (NKX2-4 [4]): 12.7 upbm affinity estimate (log intensity, higher = more binding, comparable within an allelic series)
binding signal (NKX2-6 [5]): 12.3 upbm affinity estimate (log intensity, higher = more binding, comparable within an allelic series)
binding signal (NKX2-6 [6]): 14.1 upbm affinity estimate (log intensity, higher = more binding, comparable within an allelic series)
binding signal (NKX2-4 [7]): 13.3 upbm affinity estimate (log intensity, higher = more binding, comparable within an allelic series)
binding signal (NKX2-6 [8]): 11.5 upbm affinity estimate (log intensity, higher = more binding, comparable within an allelic series)
binding signal (NKX3-2 [9]): 13.2 upbm affinity estimate (log intensity, higher = more binding, comparable within an allelic series)
binding signal (NKX2-5 [10]): 13.2 upbm affinity estimate (log intensity, higher = more binding, comparable within an allelic series)
binding signal (NKX3-2 [11]): 13.3 upbm affinity estimate (log intensity, higher = more binding, comparable within an allelic series)

TAAGTGGA
binding signal (NKX2-5 [1]): 13.2 upbm affinity estimate (log intensity, higher = more binding, comparable within an allelic series)
binding signal (NKX2-4 [2]): 12.8 upbm affinity estimate (log intensity, higher = more binding, comparable within an allelic series)
binding signal (NKX2-4 [3]): 13.2 upbm affinity estimate (log intensity, higher = more binding, comparable within an allelic series)
binding signal (NKX2-4 [4]): 12.6 upbm affinity estimate (log intensity, higher = more binding, comparable within an allelic series)
binding signal (NKX2-6 [5]): 12.3 upbm affinity estimate (log intensity, higher = more binding, comparable within an allelic series)
binding signal (NKX2-6 [6]): 13.9 upbm affinity estimate (log intensity, higher = more binding, comparable within an allelic series)
binding signal (NKX2-4 [7]): 13.3 upbm affinity estimate (log intensity, higher = more binding, comparable within an allelic series)
binding signal (NKX2-6 [8]): 11.3 upbm affinity estimate (log intensity, higher = more binding, comparable within an allelic series)
binding signal (NKX3-2 [9]): 13.2 upbm affinity estimate (log intensity, higher = more binding, comparable within an allelic series)
binding signal (NKX2-5 [10]): 13.1 upbm affinity estimate (log intensity, higher = more binding, comparable within an allelic series)
binding signal (NKX3-2 [11]): 13.3 upbm affinity estimate (log intensity, higher = more binding, comparable within an allelic series)

CCACTTAG
binding signal (NKX2-5 [1]): 13.1 upbm affinity estimate (log intensity, higher = more binding, comparable within an allelic series)
binding signal (NKX2-4 [2]): 12.7 upbm affinity estimate (log intensity, higher = more binding, comparable within an allelic series)
binding signal (NKX2-4 [3]): 13 upbm affinity estimate (log intensity, higher = more binding, comparable within an allelic series)
binding signal (NKX2-4 [4]): 12.6 upbm affinity estimate (log intensity, higher = more binding, comparable within an allelic series)
binding signal (NKX2-6 [5]): 12.2 upbm affinity estimate (log intensity, higher = more binding, comparable within an allelic series)
binding signal (NKX2-6 [6]): 14 upbm affinity estimate (log intensity, higher = more binding, comparable within an allelic series)
binding signal (NKX2-4 [7]): 13.1 upbm affinity estimate (log intensity, higher = more binding, comparable within an allelic series)
binding signal (NKX2-6 [8]): 11.1 upbm affinity estimate (log intensity, higher = more binding, comparable within an allelic series)
binding signal (NKX3-2 [9]): 13.4 upbm affinity estimate (log intensity, higher = more binding, comparable within an allelic series)
binding signal (NKX2-5 [10]): 13.1 upbm affinity estimate (log intensity, higher = more binding, comparable within an allelic series)
binding signal (NKX3-2 [11]): 13.5 upbm affinity estimate (log intensity, higher = more binding, comparable within an allelic series)

CCACTTGA
binding signal (NKX2-5 [1]): 13.4 upbm affinity estimate (log intensity, higher = more binding, comparable within an allelic series)
binding signal (NKX2-4 [2]): 12.9 upbm affinity estimate (log intensity, higher = more binding, comparable within an allelic series)
binding signal (NKX2-4 [3]): 13.3 upbm affinity estimate (log intensity, higher = more binding, comparable within an allelic series)
binding signal (NKX2-4 [4]): 12.8 upbm affinity estimate (log intensity, higher = more binding, comparable within an allelic series)
binding signal (NKX2-6 [5]): 12.3 upbm affinity estimate (log intensity, higher = more binding, comparable within an allelic series)
binding signal (NKX2-6 [6]): 13.9 upbm affinity estimate (log intensity, higher = more binding, comparable within an allelic series)
binding signal (NKX2-4 [7]): 13.5 upbm affinity estimate (log intensity, higher = more binding, comparable within an allelic series)
binding signal (NKX2-6 [8]): 11.5 upbm affinity estimate (log intensity, higher = more binding, comparable within an allelic series)
binding signal (NKX3-2 [9]): 12.5 upbm affinity estimate (log intensity, higher = more binding, comparable within an allelic series)
binding signal (NKX2-5 [10]): 13.2 upbm affinity estimate (log intensity, higher = more binding, comparable within an allelic series)
binding signal (NKX3-2 [11]): 12.6 upbm affinity estimate (log intensity, higher = more binding, comparable within an allelic series)

ATTAAGTG
binding signal (NKX2-5 [1]): 12.7 upbm affinity estimate (log intensity, higher = more binding, comparable within an allelic series)
binding signal (NKX2-4 [2]): 12.5 upbm affinity estimate (log intensity, higher = more binding, comparable within an allelic series)
binding signal (NKX2-4 [3]): 12.9 upbm affinity estimate (log intensity, higher = more binding, comparable within an allelic series)
binding signal (NKX2-4 [4]): 12.4 upbm affinity estimate (log intensity, higher = more binding, comparable within an allelic series)
binding signal (NKX2-6 [5]): 11.8 upbm affinity estimate (log intensity, higher = more binding, comparable within an allelic series)
binding signal (NKX2-6 [6]): 13.7 upbm affinity estimate (log intensity, higher = more binding, comparable within an allelic series)
binding signal (NKX2-4 [7]): 13 upbm affinity estimate (log intensity, higher = more binding, comparable within an allelic series)
binding signal (NKX2-6 [8]): 11 upbm affinity estimate (log intensity, higher = more binding, comparable within an allelic series)
binding signal (NKX3-2 [9]): 12.7 upbm affinity estimate (log intensity, higher = more binding, comparable within an allelic series)
binding signal (NKX2-5 [10]): 12.6 upbm affinity estimate (log intensity, higher = more binding, comparable within an allelic series)
binding signal (NKX3-2 [11]): 12.8 upbm affinity estimate (log intensity, higher = more binding, comparable within an allelic series)

AAGTACCT
binding signal (NKX2-5 [1]): 12.6 upbm affinity estimate (log intensity, higher = more binding, comparable within an allelic series)
binding signal (NKX2-4 [2]): 12.5 upbm affinity estimate (log intensity, higher = more binding, comparable within an allelic series)
binding signal (NKX2-4 [3]): 12.9 upbm affinity estimate (log intensity, higher = more binding, comparable within an allelic series)
binding signal (NKX2-4 [4]): 12.4 upbm affinity estimate (log intensity, higher = more binding, comparable within an allelic series)
binding signal (NKX2-6 [5]): 11.7 upbm affinity estimate (log intensity, higher = more binding, comparable within an allelic series)
binding signal (NKX2-6 [6]): 13.4 upbm affinity estimate (log intensity, higher = more binding, comparable within an allelic series)
binding signal (NKX2-4 [7]): 12.9 upbm affinity estimate (log intensity, higher = more binding, comparable within an allelic series)
binding signal (NKX2-6 [8]): 10.6 upbm affinity estimate (log intensity, higher = more binding, comparable within an allelic series)
binding signal (NKX3-2 [9]): 12.6 upbm affinity estimate (log intensity, higher = more binding, comparable within an allelic series)
binding signal (NKX2-5 [10]): 12.4 upbm affinity estimate (log intensity, higher = more binding, comparable within an allelic series)
binding signal (NKX3-2 [11]): 12.6 upbm affinity estimate (log intensity, higher = more binding, comparable within an allelic series)

CAAGTGGC
binding signal (NKX2-5 [1]): 12.5 upbm affinity estimate (log intensity, higher = more binding, comparable within an allelic series)
binding signal (NKX2-4 [2]): 12.4 upbm affinity estimate (log intensity, higher = more binding, comparable within an allelic series)
binding signal (NKX2-4 [3]): 12.8 upbm affinity estimate (log intensity, higher = more binding, comparable within an allelic series)
binding signal (NKX2-4 [4]): 12.3 upbm affinity estimate (log intensity, higher = more binding, comparable within an allelic series)
binding signal (NKX2-6 [5]): 11.7 upbm affinity estimate (log intensity, higher = more binding, comparable within an allelic series)
binding signal (NKX2-6 [6]): 13.4 upbm affinity estimate (log intensity, higher = more binding, comparable within an allelic series)
binding signal (NKX2-4 [7]): 12.9 upbm affinity estimate (log intensity, higher = more binding, comparable within an allelic series)
binding signal (NKX2-6 [8]): 10.7 upbm affinity estimate (log intensity, higher = more binding, comparable within an allelic series)
binding signal (NKX3-2 [9]): 12.5 upbm affinity estimate (log intensity, higher = more binding, comparable within an allelic series)
binding signal (NKX2-5 [10]): 12.4 upbm affinity estimate (log intensity, higher = more binding, comparable within an allelic series)
binding signal (NKX3-2 [11]): 12.6 upbm affinity estimate (log intensity, higher = more binding, comparable within an allelic series)
